In the library only some 0.83% were active in any assay of this set; here they are far more common.
CXXC DNA block – inhibitors of human MLL CXXC domain-DNA interaction; MLL-CXXC / FITC-HOXA9 DNA fluorescence polarization; Potency, µM (doses to about 115 µM), without a hit: at the top dose activity change, negative = inhibition, usual class: inhibitors; 290,000 tested, 0.037% active; AID 2662; active means well fitted inhibition curve with a large enough effect in the polarisation, with a control signal flat, not every such curve was filed as active; inconclusive means small, poorly fitted or top-dose-only effect, or effect the other way, or a change in a side signal; inactive means no such curve, though single readings can be large or run the other way; the % refers to the polarisation; further: potency means the concentration at half of the fitted maximal effect
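Steps: dispense CXXC domain solution (7 uM) → pin compounds or unlabeled HOX-A9 DNA control → 5 min ambient → add FLSN-HOX-A9 solution (50 nM) → spin → 30 min ambient → fluorescence polarization. Tris pH 7.5/NaCl/DTT/BSA buffer.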
Six1-Eya2 blk – inhibitors of human Six1/Eya2 interaction; Q15475+O00167; AlphaScreen GST-Six1/His-Eya2 binding, biochemical; stronger effect = lower value; activity change, % (test concentration not listed); 360,000 tested, 0.56% active; AID 651725; in the data active means activity change below about -65%; inconclusive means mostly about -30% to -63%; further: on the % scale 0 is the no-effect control and ±100 the full control effect
Target sequence (O00167 whole entry, looked up): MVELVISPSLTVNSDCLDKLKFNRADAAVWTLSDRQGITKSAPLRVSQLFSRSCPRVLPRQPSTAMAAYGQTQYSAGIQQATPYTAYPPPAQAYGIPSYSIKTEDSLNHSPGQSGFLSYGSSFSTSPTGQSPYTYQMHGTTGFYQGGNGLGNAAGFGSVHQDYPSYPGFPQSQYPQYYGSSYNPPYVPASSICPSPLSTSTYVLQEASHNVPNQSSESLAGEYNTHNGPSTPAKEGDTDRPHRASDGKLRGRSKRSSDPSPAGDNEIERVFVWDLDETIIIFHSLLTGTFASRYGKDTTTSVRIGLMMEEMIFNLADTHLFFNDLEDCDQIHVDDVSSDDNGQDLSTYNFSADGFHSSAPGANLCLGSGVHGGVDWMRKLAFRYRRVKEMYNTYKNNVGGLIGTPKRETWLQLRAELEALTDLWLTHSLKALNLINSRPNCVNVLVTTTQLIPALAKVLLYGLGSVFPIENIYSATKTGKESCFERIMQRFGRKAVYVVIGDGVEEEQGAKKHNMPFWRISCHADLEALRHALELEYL
Target sequence (Q15475 whole entry, looked up): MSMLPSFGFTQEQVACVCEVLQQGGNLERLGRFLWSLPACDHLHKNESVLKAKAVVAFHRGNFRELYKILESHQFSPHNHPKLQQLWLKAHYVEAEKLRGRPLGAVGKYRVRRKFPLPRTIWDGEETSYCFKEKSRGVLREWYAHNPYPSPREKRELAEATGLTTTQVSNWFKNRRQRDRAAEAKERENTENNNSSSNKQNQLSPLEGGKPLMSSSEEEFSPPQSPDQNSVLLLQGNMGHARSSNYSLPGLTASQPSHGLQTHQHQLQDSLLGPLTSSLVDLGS
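GST-Six1 + His-Eya2 (5X stock: 250/500 nM); Tris pH 8.0, 300 mM NaCl, 0.05% BSA, 0.02% Tween 20; GSH donor/Ni acceptor beads; 1 h 37 °C dark; AlphaScreen readout.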
Menin MLL FP TR – displaces Texas Red mutant MLL peptide from human menin; 270,000 tested, 0.23% active; Menin + Texas Red MLL mutant peptide, fluorescence polarization; Potency, µM (titrated, usually from 61.6 µM), for inactives: top-dose FP activity change, negative = inhibition, hits mostly inhibitors; active means well fitted inhibition curve with a large enough effect in the polarisation, with a control signal flat, not every such curve was filed as active; inconclusive means small, poorly fitted or top-dose-only effect, or effect the other way, or a change in a side signal; inactive means no such curve, though single readings can be large or run the other way; the % refers to the polarisation; further: potency means the concentration at half of the fitted maximal effect; % of control where 0% means no effect
CtBP-E1A inh – blocks the CtBP interaction with E1A; AlphaScreen GST-E1A/His-CtBP binding, 1536-well; stronger effect = lower value; activity change, % (no concentration beside the values); 340,000 tested, 0.49% active; in the data active means activity change below about -65%; inconclusive means mostly about -30% to -63%; further: on the % scale 0 is the no-effect control and ±100 the full control effect
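Steps: dispense buffer (Tris pH 8.0, NaCl 300 mM, TCEP 1 mM, BSA, Tween 20); add 5X protein mix (GST-E1A, His-CtBP, 125 nM each); pin 23 nL compound; 2 h at 37 °C, dark; add 5X beads (50 ug/mL); 1 h; read.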
Menin-MLL FL inh – menin-MLL binding inhibition, fluorescein peptide; 290,000 tested, under 10 active; FP activity change, % at 61.4 µM; Fluorescence polarization, fluorescein-MLL peptide displacement from menin; AID 1766; active means well fitted curve in the direction sought with a large enough effect in the polarisation, not every such curve was filed as active; inconclusive means small, poorly fitted or top-dose-only effect, or effect the other way, or a change in a side signal; inactive means no such curve, though single readings can be large or run the other way; the % refers to the polarisation; further: % of control where 0% means no effect
GLS inh – blocks human kidney-isoform glutaminase activity | Potency, µM (top dose mostly 45.5 µM), for the others: at the top dose activity change, negative = inhibition, most hits filed as inhibitors | GLS enzymatic activity, qHTS titration | 410,000 tested, 0.21% active | AID 624170 | O94925; further: potency means the concentration at half of the fitted maximal effect; on the % scale 0 is the no-effect control and ±100 the full control effect
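Read-out is an Amplex red fluorescence increase coupled through glutamate oxidase and HRP, measured before and after 30 min room-temperature incubation. hKGA is in 45 mM KH2PO4 (pH 8.2) with 0.02% Tween-20; glutamine added as 1mM solution.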
MLL CXXC FP-Fl – disrupts human MLL CXXC domain binding to DNA. AID 624160. MLL CXXC-DNA binding, fluorescein FP. 200 tested, 70% active. shares compounds with CXXC DNA block. Potency, µM (doses to about 345 µM), without a hit: at the highest dose activity change, negative = inhibition, usual class: inhibitors; further: potency means the concentration at half of the fitted maximal effect; nearly all actives have a fitted effect of over 80% in size
MLL CXXC FP-TR – inhibitors of human MLL CXXC domain-DNA interaction, Texas Red format. 200 tested, 40% active. Potency, µM (titrated, usually from 345 µM), for the others: top-dose activity change, negative = inhibition, most hits filed as inhibitors. AID 624161. shares compounds with CXXC DNA block. MLL CXXC-DNA binding, Texas Red fluorescence polarization; further: potency means the concentration at half of the fitted maximal effect; on the % scale 0 is the no-effect control and ±100 the full control effect; nearly all actives have a fitted effect of over 75% in size
MLL CXXC TRF – inhibitors of human MLL CXXC domain-DNA interaction, HTRF format; shares compounds with CXXC DNA block; MLL CXXC-DNA binding, HTRF, biochemical; Potency, µM (titrated, usually from 172 µM), for inactives: at the top dose activity change, negative = inhibition, hits mostly inhibitors; 210 tested, 30% active; AID 624162; further: on the % scale 0 is the no-effect control and ±100 the full control effect; nearly all actives have a fitted effect of over 80% in size
Starred values were filed as active, the others as inactive; ? = inconclusive; . = no result given; [ ] = remark or other dose. Unless noted, the call rests on the fitted dose curve; in most records, active means well fitted curve in the direction sought with a large enough effect; inconclusive means small, poorly fitted or top-dose-only effect, or another doubt; inactive means no such curve, though single readings can be large; an effect the other way counts as inactive or inconclusive.

SMILES	CXXC DNA block	Six1-Eya2 blk	Menin MLL FP TR	CtBP-E1A inh	Menin-MLL FL inh	GLS inh	MLL CXXC FP-Fl	MLL CXXC FP-TR	MLL CXXC TRF
Cc1onc(-c2ccccc2Cl)c1C(=O)NC1C(=O)N2C1SC(C)(C)C2C(=O)O (centres undefined)	.	.	15%	.	-1	.	.	.	.
Nc1c(S(=O)(=O)O)cc(Nc2ccc(Nc3nc(Cl)nc(Nc4ccc(S(=O)(=O)O)cc4)n3)c(S(=O)(=O)O)c2)c2c1C(=O)c1ccccc1C2=O	10µM*	.	?	.	3	.	18µM*	18µM*	6.1µM*
Cc1[nH][nH]c(=O)c1C(c1ccc(-c2ccc(C(=O)O)cc2)o1)c1c(C)[nH][nH]c1=O	?	-2	-24%	1	2	-26%	-6%	9%	?
CC(/C=C1\NC(=S)NC1=O)=C\c1ccccc1	45µM*	-1	-29%	.	4	12%	0.13µM*	?	53%
O=C1C=C(O)c2cccc3cccc1c23	?	3	?	1	?	0%	113µM*	5%	33%
O=C(CCCCCNC(=O)c1ccccc1)N/N=C/c1ccc(O)cc1O	21%	-28	-9%	?	1	?	.	.	.
NS(=O)(=O)c1ccc(NC(=O)c2c(Cl)cccc2Cl)cc1	?	1	3%	0	4	-9%	?	?	-7%
O=C(/C=C/c1cccc([N+](=O)[O-])c1)Nn1c(-c2ccccc2F)nc2ccccc2c1=O	11%	-6	6%	-28	.	11%	.	.	.
O=C(NN=Cc1cc(Cl)ccc1[N+](=O)[O-])c1cccc2ccccc12	.	-4	.	1	.	0%	.	.	.
COc1ccc(/C=C2/SC(=S)N(CCC(=O)O)C2=O)cc1	-29%	-5	14%	-24	5	1%	.	.	.
CCOC(=O)CN(C(=O)CSc1nnc2c(n1)[nH]c1ccccc12)c1ccccc1	-2%	?	14%	?	3	3%	.	.	.
CCOC(=O)N1CCN(C2=C(NS(=O)(=O)c3ccccc3)C(=O)c3ccccc3C2=O)CC1	1%	?	.	?	.	23%	.	.	.
CCOc1cccc(-c2nnc3sc(-c4cc(OC)c(OC)cc4OC)nn23)c1	9%	.	15%	.	4	.	.	.	.
CCN(CC)c1ccc(/C=N/N2CCN(Cc3ccccc3)CC2)cc1	0%	?	-1%	?	-2	32%	.	.	.
NNC(=O)c1sc2cc(C(F)(F)F)cnc2c1-c1cccnc1	0%	2	2%	2	2	0%	.	.	.
O=C(CSc1nc2ccccc2c(=O)n1Cc1ccc(F)cc1)NCc1cccs1	7.9µM*	9	10%	1	3	13%	2%	48%	1%
CCOC(=O)C(C(=O)OCC)c1cc(Br)c2noc3c2c1C(=O)c1ccccc1-3	32µM*	-10	?	-16	?	27%	10µM*	40µM*	?
CC(=O)c1c(O)cc(O)cc1CC(=O)O	?	7	.	8	.	5%	142µM*	0%	2%
CCOCCCNC(=O)C(=O)Nc1c2c(nn1-c1ccc(OC)cc1)CSC2	.	.	.	.	.	12%	.	.	.
Cc1ccc(/C=N/Nc2cc(C)nc(NCc3ccccc3)n2)cc1	17%	-8	.	-11	2	8%	.	.	.
